From PubChem
Shown are actives, neighbours in structure and some others; about 19% of the full set was active somewhere.
Giardia kill = kills Giardia lamblia | AID 540267 | Giardia lamblia trophozoite viability | activity change, % at 7.66 µM, hits read low | hit rate 0.15% among 340,000; in the data active = activity change below about -80%; inconclusive = between about -30% and that limit;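 also: parasites exposed to compound for two days anaerobically before the ATP read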
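Anaerobic 48 hrs incubation at 37 deg C of 100 trophozoites/well with test compounds; ATPLite 1-Step luminescence, 15-30 min RT, reports cellular ATP as viability.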
TDP1 block = inhibitors of human tyrosyl-DNA phosphodiesterase TDP1; recombinant TDP1, AlphaScreen DNA substrate cleavage; Q9NUW8; hit rate 0.28% among 350,000; Potency, µM (top dose mostly 130 µM), hits mostly inhibitors; also: nearly all actives have a fitted effect of over 40% in size
Target sequence (Q9NUW8 whole entry, looked up): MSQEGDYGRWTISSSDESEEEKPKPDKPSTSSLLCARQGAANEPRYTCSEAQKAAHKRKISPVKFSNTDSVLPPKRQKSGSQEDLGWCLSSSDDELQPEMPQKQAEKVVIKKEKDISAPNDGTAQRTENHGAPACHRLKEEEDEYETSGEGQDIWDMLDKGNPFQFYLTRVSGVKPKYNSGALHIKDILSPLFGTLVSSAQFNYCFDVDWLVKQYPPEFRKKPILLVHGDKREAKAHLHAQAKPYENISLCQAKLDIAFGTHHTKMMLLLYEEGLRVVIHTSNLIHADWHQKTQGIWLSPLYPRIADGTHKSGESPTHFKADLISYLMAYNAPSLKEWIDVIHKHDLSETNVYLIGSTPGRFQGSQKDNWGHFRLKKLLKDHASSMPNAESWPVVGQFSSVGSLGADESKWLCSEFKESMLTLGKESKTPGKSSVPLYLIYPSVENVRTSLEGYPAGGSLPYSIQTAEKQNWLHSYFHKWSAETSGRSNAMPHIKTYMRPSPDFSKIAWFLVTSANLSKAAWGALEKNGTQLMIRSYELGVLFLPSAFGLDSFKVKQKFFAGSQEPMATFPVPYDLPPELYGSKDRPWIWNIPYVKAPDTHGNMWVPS
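Recombinant human Tdp1 (E. coli-expressed, 1 nM final) preincubated with compounds 15 min at room temperature, then 5'-biotin/3'-phosphotyrosine-FITC DNA substrate (15 nM final) added for 5 min. AlphaScreen beads (10 ug/ml final) added 10 min; cleavage lowers signal.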
IL-1B inflam inh = blocks inflammasome-driven IL-1 beta release; THP-1 LPS/ATP IL-1B secretion, AlphaLISA, 16 h; active compounds read low; hit rate 4.7% among 360,000; activity change, % at 57.5 µM; in the data active = activity change below about -50%; inconclusive = mostly about -30% to -49%
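Secreted IL-1B measured by AlphaLISA bead assay after 16 h compound exposure of THP-1 cells; compounds (final up to 57.5 uM) added 1 h before LPS (250 ng/mL) and ATP (1.25 mM) stimulation; lower signal means less secretion.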
TDP1 cell noCPT = qHTS for Inhibitors of human tyrosyl-DNA phosphodiesterase 1 (TDP1): qHTS in cells in absence of CPT. AID 686978, 2013. Potency, µM (series often up to 46.2 µM), most hits filed as inhibitors. DT40 Tdp1-/- hTDP1 cells, no CPT, ATP luminescence, 48 h. hit rate 15% among 420,000; also: nearly all actives have a fitted effect of over 55% in size
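Camptothecin absent (DMSO only). Human TDP1-complemented DT40 knockout cells, 400 cells/well, 37 °C for minimum 48 hr; ATP measured via CellTiter-Glo, 30 min dark incubation, luminescence.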
ELG1 repair inh = blocks ELG1-dependent DNA repair in HEK293T cells; HEK293T ELG1-luciferase reporter, luminescence, 16 h; DNA damage induced by 5-fluorouridine; Potency, µM (highest dose often 46.1 µM), usual class: inhibitors; hit rate 2.3% among 330,000; also: nearly all actives have a fitted effect of over 55% in size
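Quantitative HTS, concentration-response format. 2,000 cells/well co-treated with 5-fluorouridine and compound, 16 hr in 5% CO2 at 37 °C; ONE-Glo luminescence read after 30 min.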
DT40 TDP1 CPT = growth inhibition of DT40 Tdp1-/-;hTDP1 cells with camptothecin (screen for TDP1 inhibitors) | AID 686979 | chicken DT40 Tdp1-/-;hTDP1 cells + 20 nM CPT, ATP luminescence, 48 h | Potency, µM (titrated, usually from 46.2 µM), usual class: inhibitors | hit rate 12% among 420,000; also: nearly all actives have a fitted effect of over 55% in size
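Chicken DT40 Tdp1-/- cells complemented with human TDP1, 400 cells/well, exposed to compounds plus 20 nM camptothecin for at least 48 h at 37 C; viability read as ATP content by CellTiter-Glo luminescence.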
Hits are given with their value; - = inactive; ? = inconclusive; . = no result given. Unless noted, calls follow the shape of the dose curve; as a rule, active = well fitted curve in the direction sought with a large enough effect; inconclusive = small, poorly fitted or top-dose-only effect, or another doubt; inactive = no such curve, though single readings can be large; an effect the other way counts as inactive or inconclusive.

SMILES	Giardia kill	TDP1 block	IL-1B inflam inh	TDP1 cell noCPT	ELG1 repair inh	DT40 TDP1 CPT
CCOC(=O)C(=Cc1cc(=O)c(OC)co1)C(=O)OCC	-	-	-97	0.73µM	5.8µM	1.3µM
CSc1ccccc1C(=O)NCCOc1ccccc1C	-	-	-	?	-	?
Cc1ccc(NC(=O)C2CCN(c3ncnc4sc(C)c(C)c34)CC2)cc1S(=O)(=O)N(C)C	-	.	-	9.2µM	?	13µM
CN(C)Cc1ccccc1-c1ccc2ncnc(NCc3cccs3)c2c1	.	-	.	?	.	?
COc1ccc(C2(C)NC(=O)N(CC(=O)Nc3ccc4c(c3)CCC4)C2=O)cc1OC (stereo unspecified)	-	-	-	-	-	-
CO[C@H]1C=CO[C@@]2(C)Oc3c(C)c(O)c4c(O)c(c(/C=N/N5CCN(C6CCCC6)CC5)c(O)c4c3C2=O)NC(=O)/C(C)=C\C=C[C@H](C)[C@H](O)[C@@H](C)[C@@H](O)[C@@H](C)[C@H](OC(C)=O)[C@@H]1C	.	.	.	2.66µM	.	4.73µM
O=C(/C=C/c1ccco1)NC(=S)Nc1nc(-c2ccc(Cl)cc2)cs1	-	-	-	4.6µM	-	5.2µM
Cc1ccc2nc(C(C)(C)C)c(Cc3ccccc3C(F)(F)F)n2c1	.	.	-	15µM	.	16µM
COc1ccccc1C(=O)NCc1nnnn1-c1ccc(C)c(C)c1	.	-	.	-	.	-
CCCOC(=O)c1cc(NC(=O)/C=C/c2ccccc2)ccc1O	.	-	.	.	?	.
Cc1cccc(CN2C(=O)N/C(=C/c3cc(C)n(-c4cc(C)ccn4)c3C)C2=O)c1	-	-	-58	23µM	?	?
CC(=O)N/N=C/c1cc(C(C)(C)C)cc(/C=N/NC(C)=O)c1O	-	-	-	26µM	15µM	-
Cc1ccc(N(CC(=O)N/N=C/c2ccc(OC3CSC3)cc2)S(=O)(=O)c2ccccc2)cc1	-	-	-	-	-	-
O=C(NC1CCCCC1)C(c1ccc(F)cc1)N(Cc1ccco1)C(=O)CN1C(=O)c2ccccc2S1(=O)=O (stereo unspecified)	-	-	-	18.4µM	-	?
COc1ccccc1N(CC(=O)Nc1ccc(S(=O)(=O)N2CCCCC2)cc1)S(C)(=O)=O	-	-	-	18µM	?	?
O=C(OCCOc1ccccc1)c1n[nH]c2ccccc12	-	-	-	-	?	-
CN(C)CC(C)(C)CNC(=O)c1cnn(-c2ncc3c(n2)-c2ccccc2CC3)c1-c1ccco1	.	.	.	?	.	-
O=C(Nc1ccccc1OC(F)F)c1ccc(S(=O)(=O)N2CCCC2)cc1	-	-	-	-	-	-
O=C(N/N=C/c1cccnc1)c1ccc([N+](=O)[O-])cc1	-	-	-	-	-	-
O=C(c1ccccc1)c1ccc(OCCOCCN2CCN(Cc3ccccc3)CC2)cc1	-	-	?	21µM	?	23µM
Cc1noc(C)c1S(=O)(=O)N1CCC(C(=O)N2CCN(c3cccc(C(F)(F)F)c3)CC2)CC1	.	-	.	3.3µM	.	5.2µM
CCCN(CC1CC1)c1cc2c(c3c1ccn3C)C1CCC2C1 (stereo unspecified)	.	.	-	?	.	?
COc1ccc(CCNC(=O)C(=O)NCC(c2cccnc2)N2CCN(c3ccccc3)CC2)cc1 (stereo unspecified)	.	-	.	18.4µM	.	23.1µM
O=C1CCCCC1(c1ccccc1)c1ccccc1	-	.	-	-	.	-
